Source: article PMC5540273 (PLoS ONE, 2017)

Columns and labels:
Conditions in all cases: concentration: 1 μM, replicates: in singlicate; n = 1
[1] = tested on: BRSK1
[2] = tested on: BRSK2
[3] = tested on: BTK
[4] = tested on: BUB1
[5] = tested on: CAMK1B
[6] = tested on: CAMK1D
[7] = tested on: CAMK1G
[8] = tested on: CAMK1
[9] = tested on: CAMK2A
[10] = tested on: CAMK2B
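Also: KINOMEscan kinase panel screen.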

Compound | %Inh [1] | %Inh [2] | %Inh [3] | %Inh [4] | %Inh [5] | %Inh [6] | %Inh [7] | %Inh [8] | %Inh [9] | %Inh [10]
Nc1nc(-c2ccc3c(N)n[nH]c3c2)cc(N2CCCCC2)n1 [GSK2228768] | 5% | 0% | 0% | 21% | 8% | 5% | 0% | 13% | 0% | 0%
OCCOCCn1ccc2ncnc(Nc3ccc(Oc4cccc(Cl)c4)c(Cl)c3)c21 | 0% | 33% | 0% | 0% | 0% | 0% | 0% | 0% | 0% | 0%
CS(=O)(=O)CCNCc1nc(-c2ccc3ncnc(Nc4ccc(OCc5cccc(F)c5)c(Cl)c4)c3c2)cs1.Cl [GW583340] | 0% | 0% | 0% | 0% | 6% | 15% | 2% | 20% | 0% | 0%
Nc1nccc2scc(-c3ccc4c(c3)CCN4C(=O)Cc3cc(F)ccc3F)c12 [GSK2587663] | 4% | 0% | 0% | 45% | 27% | 21% | 4% | 29% | 0% | 0%
COc1ccc(NC(=O)Nc2ccc(C)c(-c3ccc(C(=O)Nc4ccncc4)cc3)c2)cc1 [GSK1398475] | 0% | 0% | 0% | 28% | 1% | 3% | 0% | 4% | 0% | 0%
COc1cc2c(Nc3cccc(NC(=O)c4ccccc4)c3)ncnc2cc1OCCCN1CCOCC1 [GSK223810] | 0% | 10% | 0% | 31% | 37% | 18% | 0% | 32% | 0% | 0%
CCn1c(-c2ccncc2)nc2cnccc21 [SB-735216] | 0% | 0% | 28% | 15% | 45% | 6% | 0% | 0% | 0% | 0%
O=c1cc(N2CCOCC2)nc2n(Cc3cccc(Cl)c3)ccn12 [GSK2296823] | 25% | 0% | 0% | 18% | 22% | 22% | 0% | 0% | 0% | 0%
Clc1ccc(-c2cc(-c3c[nH]nc3-c3ccccn3)ccn2)cc1 [GW681251] | 0% | 0% | 0% | 31% | 0% | 2% | 0% | 0% | 0% | 0%
CCc1nc(-c2cccc(N(C)S(=O)(=O)c3ccccc3)c2)c(-c2ccnc(Nc3ccc(N4CCN(C(C)=O)CC4)nc3)n2)s1 [GSK1645895] | 0% | 0% | 0% | 0% | 27% | 29% | 16% | 45% | 0% | 0%
Cn1cc(-c2ccc3c(c2)CCN3C(=O)Cc2cccc(C(F)(F)F)c2)c2c(N)ncnc21 [GSK2606414] | 12% | 0% | 0% | 6% | 11% | 10% | 0% | 4% | 0% | 0%
Cl.c1ccc(Cn2ncc3cc(Nc4ncnc5ccccc45)ccc32)cc1 [GW273749] | 0% | 0% | 0% | 0% | 13% | 17% | 23% | 28% | 2% | 0%
Nc1nc(-c2ccccn2)c(-c2ccnc3ccccc23)s1 [GW548057] | 0% | 0% | 8% | 39% | 33% | 8% | 0% | 4% | 1% | 0%
Fc1cccc(COc2ccc(Nc3ncnc4nn5ccccc5c34)cc2Cl)c1 [GW689066] | 0% | 0% | 15% | 49% | 15% | 21% | 0% | 19% | 0% | 0%
Clc1cccc(-c2nc(Nc3ccncc3)c3ccccc3n2)c1 [GW873004] | 1% | 23% | 0% | 31% | 0% | 0% | 0% | 0% | 1% | 4%
Cc1cccc(-c2nc(Nc3ccc4[nH]nnc4c3)c3ccccc3n2)n1 [GW867587] | 0% | 0% | 0% | 13% | 0% | 0% | 0% | 0% | 0% | 8%
